ERb SRC1 inh: blocks coactivator binding to human estrogen receptor beta. TR-FRET ER-beta LBD / SRC1-Cy5 peptide binding; receptor agonist-loaded with 1 µM estradiol. inhibition, % at 25.6 µM. hit rate 1.3% among 86,000. AID 633;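 active = compounds whose percent inhibition of the receptor-coactivator binding signal exceeds about 50% in the single-dose screen, limit read from the data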
ERa SRC1 pot: enhances coactivator binding to human estrogen receptor alpha; TR-FRET ERalpha-LBD/SRC-Cy5 coactivator binding, 2 h; 100 = basal binding, no effect; P03372; hit rate 1.3% among 86,000; coactivator binding (% of control), % at 25.6 µM; AID 639; in the data active = activity above about 200%;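 note: binding measured in presence of low estradiol as agonist stimulus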
Smad3 inh: inhibitors of human Smad3 transcription factor binding | AID 630 | TR-FRET Smad3/Dy647-FoxH1 peptide binding, europium anti-His | inhibition, % at 25 µM | hit rate 0.29% among 88,000;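 active = compounds that reduce the energy-transfer binding signal between the protein and its labelled peptide by more than half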
Target sequence (P84022 whole entry, looked up): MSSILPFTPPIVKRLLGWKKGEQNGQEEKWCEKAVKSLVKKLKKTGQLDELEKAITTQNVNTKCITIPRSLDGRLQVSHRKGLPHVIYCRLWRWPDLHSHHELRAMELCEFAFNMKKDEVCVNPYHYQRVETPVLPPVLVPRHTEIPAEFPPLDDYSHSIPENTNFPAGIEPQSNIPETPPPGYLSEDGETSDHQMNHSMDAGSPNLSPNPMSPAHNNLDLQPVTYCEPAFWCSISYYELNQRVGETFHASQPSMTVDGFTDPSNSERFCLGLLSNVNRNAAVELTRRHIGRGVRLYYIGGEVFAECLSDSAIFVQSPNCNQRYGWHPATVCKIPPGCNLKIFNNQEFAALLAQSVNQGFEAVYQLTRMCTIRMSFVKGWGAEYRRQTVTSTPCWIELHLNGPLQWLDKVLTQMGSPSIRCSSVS
ERa SRC1 inh: blocks coactivator binding to human estrogen receptor alpha | P03372 | AID 629 | hit rate 1.7% among 86,000 | TR-FRET ER-alpha LBD / SRC-1 peptide, estradiol-bound | inhibition, % at 25.6 µM; in the data active = inhibition above about 50%
FAK blocker: blocks human focal adhesion kinase activity | Q05397 | biochemical FAK kinase activity assay | inhibition, %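 (tested at 7 µM)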 | hit rate 0.84% among 97,000
FAK inh conf: confirmation of human focal adhesion kinase (FAK) inhibitors | shares compounds with FAK blocker | FAK kinase biochemical inhibition assay | inhibition, % at 7 µM | hit rate 28% among 750 | AID 794
Each line names hits and unclear results; the compound was inactive in the other large screens (follow-up assays come after a bar, where shown); [ ] = dose if it differs, or a comment. The list is not random: actives were taken first. Their share in the collection is about 3.3%. Cut-off read from the data, not from the text of the source, unless noted: active = inhibition above about 19%; inactive = the rest.

Cn1c(=O)oc2cc(S(=O)(=O)Nc3cccc(F)c3)ccc21	none (no result: FAK blocker)
Cn1c(SCc2ccon2)nc2ccccc2c1=O	FAK blocker 22.7 | FAK inh conf inactive
O=C(O)c1ccccc1C(=O)Nc1nccs1	none (no result: ERb SRC1 inh, ERa SRC1 pot, Smad3 inh, ERa SRC1 inh)
COc1ccc(/C=N/NC(=O)CCCOc2ccc(Cl)cc2Cl)cc1[N+](=O)[O-]	FAK blocker 22.9 (no result: ERb SRC1 inh, ERa SRC1 pot, Smad3 inh, ERa SRC1 inh) | FAK inh conf inactive
Cc1cc(=O)[nH]c(SCC(=O)Nc2ccc(Cl)cn2)n1	none
COCC(=O)Nc1nc2ccc(C)cc2s1	none
Cc1cc(OCC(=O)Nc2ccc(N3CCN(C(=O)c4ccco4)CC3)cc2)cc(C)c1Cl	FAK blocker 69.3 (no result: ERb SRC1 inh, ERa SRC1 pot, Smad3 inh, ERa SRC1 inh) | FAK inh conf 22.3
Cc1ncc(CO)c(CN)c1O	none (no result: ERb SRC1 inh, ERa SRC1 pot, ERa SRC1 inh, FAK blocker)
Cc1cc(OCC(=O)Nc2ccc(N3CCCC3)cc2)cc(C)c1Cl	FAK blocker 33.5 | FAK inh conf inactive
CCCCOc1ccc(-c2nnn(CC(=O)c3c[nH]c4ccccc34)n2)cc1	none
CC1(C)CC(Nc2ccc(Nc3ccccc3)cc2)CC(C)(C)N1	none (no result: ERb SRC1 inh, ERa SRC1 pot, ERa SRC1 inh, FAK blocker)
O=C(N/N=C/c1cccc(F)c1)c1cc(-c2ccco2)nc2ccccc12	FAK blocker 68.0 (no result: ERb SRC1 inh, ERa SRC1 pot, Smad3 inh, ERa SRC1 inh) | FAK inh conf 35.8
CN(C)CCCN=c1c2ccccc2n(C)c2[nH]c(=O)n(C)c(=O)c12	none (no result: ERb SRC1 inh, ERa SRC1 pot, ERa SRC1 inh, FAK blocker)
CC(=O)C1=C(C)NC(SCSc2ccccc2)=C(C#N)C1c1cccnc1 (stereo not given)	none
O=C(c1ccco1)N(CCC(c1ccccc1)c1ccco1)Cc1ccco1 (stereo not given)	FAK blocker 20.2 (no result: ERb SRC1 inh, ERa SRC1 pot, Smad3 inh, ERa SRC1 inh) | FAK inh conf inactive
Cc1nn(Cc2ccc(C(=O)Nc3nccs3)cc2)c(C)c1Cl	FAK blocker 21.8 | FAK inh conf inactive
Cc1ccc2[nH]c3c(NCc4ccco4)ncnc3c2c1	FAK blocker 34.1 | FAK inh conf 20.6
O=c1c2c3nc4ccccc4nc3n(CC3CCCO3)c2ncn1CCc1ccccc1 (stereo not given)	none (no result: FAK blocker)
c1ccc2c(c1)c1ccccc1n2Cn1c2ccccc2c2ccccc21	none (no result: ERb SRC1 inh, ERa SRC1 pot, ERa SRC1 inh, FAK blocker)
O=C1[C@@H]2[C@H](C(=O)N1CN1CCOCC1)[C@H]1[C@@H]3C=C[C@@H]([C@@H]4C(=O)N(CN5CCOCC5)C(=O)[C@@H]34)[C@@H]21	none (no result: ERb SRC1 inh, ERa SRC1 pot, ERa SRC1 inh, FAK blocker)
CC(=O)O[C@H]1CC[C@@]2(C)C(=CC[C@H]3[C@H]2CC[C@]2(C)[C@@H]4[C@@H](C)[C@]5(CC[C@H](C)CN5)O[C@@H]4C[C@@H]32)C1	none (no result: ERb SRC1 inh, ERa SRC1 pot, ERa SRC1 inh, FAK blocker)
Cc1ccc(C(=O)COC(=O)c2ccc3c(c2)C(=O)N(c2cccc4ncccc24)C3=O)cc1C	FAK blocker 38.9 (no result: ERb SRC1 inh, ERa SRC1 pot, Smad3 inh, ERa SRC1 inh) | FAK inh conf 22.6
Cc1ccc(C(=O)NNC(=O)CSc2nnc3c(n2)[nH]c2ccc(F)cc23)cc1	FAK blocker 69.2 (no result: ERb SRC1 inh, ERa SRC1 pot, Smad3 inh, ERa SRC1 inh) | FAK inh conf 38.8
CCOc1ccc(S(=O)(=O)N(CC(=O)N/N=C/c2ccc(-c3ccc([N+](=O)[O-])cc3)o2)c2ccccc2)cc1	FAK blocker 45.4 (no result: ERb SRC1 inh, ERa SRC1 pot, Smad3 inh, ERa SRC1 inh) | FAK inh conf 21.5
C[N+](C)([O-])CCC=C1c2ccccc2CCc2ccccc21	none (no result: ERb SRC1 inh, ERa SRC1 pot, ERa SRC1 inh, FAK blocker)
COC(=O)Cc1ccc2c3ccccc3n(C)c2c1	FAK blocker 41.3 | FAK inh conf 31.7
COc1ccccc1CNC(=O)COC(=O)c1cc(-c2ccco2)nc2ccccc12	FAK blocker 44.5 (no result: ERb SRC1 inh, ERa SRC1 pot, Smad3 inh, ERa SRC1 inh) | FAK inh conf 23.6
COC(=O)c1cccc2c1-c1ccccc1/C2=N/O	FAK blocker 49.6 | FAK inh conf 28.5
CC(C)(C)c1ccc(O)c(CN(Cc2c(O)ccc3ccccc23)C2CCCCC2)c1	none (no result: ERb SRC1 inh, ERa SRC1 pot, ERa SRC1 inh, FAK blocker)
O=C1Cc2ccccc2C(=O)N1CCc1ccccc1	FAK blocker 39.8 (no result: ERb SRC1 inh, ERa SRC1 pot, Smad3 inh, ERa SRC1 inh) | FAK inh conf 37.0
CSc1nc2ccc3nc(NC(=O)c4ccc(C)cc4)sc3c2s1	none (no result: ERb SRC1 inh, ERa SRC1 pot, Smad3 inh, ERa SRC1 inh)
CN(Cc1ccccc1)c1ncnc2ccc(Br)cc12	FAK blocker 39.0 | FAK inh conf inactive
O=C(NCCO)C(F)(F)C(F)(F)C(F)(F)OC(F)(C(=O)NCCO)C(F)(F)F (stereo not given)	none
Cc1occc1C(=O)NC1CCCCCC1	FAK blocker 72.1 | FAK inh conf inactive
CCc1ccc(OCC(=O)Nc2ccc(-c3nc4ccccc4o3)c(O)c2)cc1	ERb SRC1 inh 69.9[fluorescence artefact?], ERa SRC1 inh 79.5[fluorescence artefact?], FAK blocker 29.7 | FAK inh conf 21.4
CCOC(=O)Cc1csc(NC(=O)c2ccc(Br)s2)n1	none
C=CCn1c(NC(=O)c2ccccc2Cl)c(C#N)c2nc3ccccc3nc21	FAK blocker 20.0 | FAK inh conf inactive
CCc1nc(Sc2nc(C)cc(C)n2)c2oc3ccccc3c2n1	FAK blocker 22.4 | FAK inh conf inactive
COc1ccc(-n2nc(C(=O)NCC(=O)Nc3ccccn3)c3ccccc3c2=O)cc1Cl	FAK blocker 22.5 (no result: ERb SRC1 inh, ERa SRC1 pot, Smad3 inh, ERa SRC1 inh) | FAK inh conf 44.8
